In ChEMBL document CHEMBL1157539, “Thousands of chemical starting points for antimalarial lead identification” (Nature, 2010):

Test system: HepG2
Test: GSK_TCMDC: Percent inhibition of human HepG2 cell line. Test compounds present at 10uM.
Assay type: functional

Row | Structure (SMILES) | Inhibition [%]
1 | O=S(=O)(c1cc(Cl)sc1Cl)N(CCC(O)(C(F)(F)F)C(F)(F)F)Cc1cccc(O)c1 | 0
2 | O=C(Nc1cccc(-c2nn3ncccc3c2-c2ccnc(Nc3ccccc3)n2)c1)c1c(F)cccc1F | 51
3 | C=CCOC(=O)N1CCC(CNCc2cccc(-c3ccc(-c4nc5cccc(C)c5[nH]4)cc3)c2)C1.O=C(O)C(F)(F)F (stereo not drawn) | 24
